Unmarked numbers belong to inactive results. Results filed as inconclusive are left out. The source made the active and inactive calls. Unless noted, calls follow the shape of the full dose curve.

For test [1], the target named is Acetylcholinesterase (Homo sapiens) (UniProt P22303). The test can be described thus: Acetylcholinesterase (AChE) small molecule antagonists: colormetric cell-based qHTS assay (AID 1347395). Also: nearly all actives have a fitted effect of over 30% in size. Also: potency is read from the fitted curve at half-maximal effect. As to conditions: SH-SY5Y cells AChE activity, colorimetric (Ellman); series mostly up to 115 µM. The method in brief: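 SH-SY5Y cells attached overnight, exposed to compound 30 min at 37 C, then given DTNB/acetylthiocholine; after 90 min at 37 C, colorimetric thiocholine read gives cellular AChE activity.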
Sequence of Acetylcholinesterase (Homo sapiens) (P22303 whole entry, looked up): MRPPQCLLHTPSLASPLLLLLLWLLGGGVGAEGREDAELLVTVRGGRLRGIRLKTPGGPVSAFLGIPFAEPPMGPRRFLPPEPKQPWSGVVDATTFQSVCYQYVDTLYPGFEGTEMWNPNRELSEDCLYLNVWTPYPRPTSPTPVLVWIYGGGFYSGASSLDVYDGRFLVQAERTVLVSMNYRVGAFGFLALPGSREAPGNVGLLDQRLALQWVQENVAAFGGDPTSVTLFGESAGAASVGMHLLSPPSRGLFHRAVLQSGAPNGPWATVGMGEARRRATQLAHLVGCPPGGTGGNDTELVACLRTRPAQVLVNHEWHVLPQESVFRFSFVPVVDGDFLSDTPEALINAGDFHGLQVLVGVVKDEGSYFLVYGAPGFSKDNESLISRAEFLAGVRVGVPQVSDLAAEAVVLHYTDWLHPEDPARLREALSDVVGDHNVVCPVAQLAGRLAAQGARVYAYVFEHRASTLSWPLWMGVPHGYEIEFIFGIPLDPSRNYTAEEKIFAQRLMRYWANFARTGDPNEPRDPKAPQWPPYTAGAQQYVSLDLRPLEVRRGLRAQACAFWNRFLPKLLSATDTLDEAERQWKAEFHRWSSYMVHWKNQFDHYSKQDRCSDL

For test [2] the target is unchanged. In words: Acetylcholinesterase (AChE) small molecule antagonists: fluorescence cell-based qHTS assay (AID 1347398). Also: nearly all actives have a fitted effect of over 50% in size. Also: potency is read from the fitted curve at half-maximal effect. As to activity change, negative = inhibition: % is scaled to controls: 0 for no effect and ±100 for the full control effect. As to conditions: SH-SY5Y cells; Potency: AChE activity; outcome: AChE activity; series mostly up to 115 µM. Summed up:
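Cellular AChE inhibition: SH-SY5Y cells treated with test chemical for 30 min at 37 C, then acetylthiocholine hydrolysis followed over 40 min at room temperature via thiocholine-reactive Thiolite Green fluorescence (490/520 nm).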

For test [3] the target is unchanged. The test can be described thus: Acetylcholinesterase (AChE) small molecule antagonists: enzyme-based qHTS assay with human liver microsomes (AID 1347399). Also: % is scaled to controls: 0 for no effect and ±100 for the full control effect; nearly all actives have a fitted effect of over 60% in size. As to conditions: Potency: qHTS inhibition; outcome: qHTS inhibition; series mostly up to 115 µM. Summed up: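 Recombinant human AChE (50 mU/mL in the enzyme mix) and human liver microsomes (0.25 mg/mL final) were preincubated with compound and NADPH (0.25 mg/mL final) for 30 min at 37 C. Acetylthiocholine/DTNB was then added; thiocholine was read colorimetrically after 10 min at room temperature.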
A general note: qHTS replaces the single test concentration by a dilution series.

Test [4] has the same target. The test can be described thus: Acetylcholinesterase (AChE) small molecule antagonists: enzyme-based qHTS assay (AID 1347397). Also: % is scaled to controls: 0 for no effect and ±100 for the full control effect; nearly all actives have a fitted effect of over 55% in size. As to conditions: Potency: AChE enzyme activity inhibition; outcome: AChE enzyme activity inhibition; series mostly up to 115 µM. Summed up: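 Tox21 library chemicals are tested in qHTS format against recombinant human AChE. The enzyme, dispensed at 50 mU/mL, sits with compound for 30 min at room temperature. A DTNB–acetylthiocholine cocktail follows, and colour is read after 10 min.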

The nature of test [5]: qHTS assay for small molecule agonists of the p53 signaling pathway (AID 651631). Also: potency is read from the fitted curve at half-maximal effect; nearly all actives have a fitted effect of over 15% in size. The conditions noted are these: HCT-116 p53RE-bla reporter, beta-lactamase FRET ratio, 16 h; series mostly up to 73.3 µM. The method in brief:
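HCT-116 cells carrying a beta-lactamase reporter under p53 response elements were dosed with compound for 16 h at 37 °C. LiveBLAzer B/G FRET substrate was then added for 2 h at room temperature, and fluorescence intensity was read to detect pathway agonism.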

For a further test, the target named is Aromatase (Homo sapiens) (UniProt P11511). In words: qHTS assay to identify aromatase inhibitors (AID 743083; active = well fitted inhibition curve with a large enough effect in the repeat runs; also: potency is read from the fitted curve at half-maximal effect; nearly all actives have a fitted effect of over 55% in size). The conditions noted are these: MCF-7 aro ERE, testosterone-driven ERE luciferase, 24 h; series mostly up to 70.3 µM.
Sequence of Aromatase (Homo sapiens) (P11511 whole entry, looked up): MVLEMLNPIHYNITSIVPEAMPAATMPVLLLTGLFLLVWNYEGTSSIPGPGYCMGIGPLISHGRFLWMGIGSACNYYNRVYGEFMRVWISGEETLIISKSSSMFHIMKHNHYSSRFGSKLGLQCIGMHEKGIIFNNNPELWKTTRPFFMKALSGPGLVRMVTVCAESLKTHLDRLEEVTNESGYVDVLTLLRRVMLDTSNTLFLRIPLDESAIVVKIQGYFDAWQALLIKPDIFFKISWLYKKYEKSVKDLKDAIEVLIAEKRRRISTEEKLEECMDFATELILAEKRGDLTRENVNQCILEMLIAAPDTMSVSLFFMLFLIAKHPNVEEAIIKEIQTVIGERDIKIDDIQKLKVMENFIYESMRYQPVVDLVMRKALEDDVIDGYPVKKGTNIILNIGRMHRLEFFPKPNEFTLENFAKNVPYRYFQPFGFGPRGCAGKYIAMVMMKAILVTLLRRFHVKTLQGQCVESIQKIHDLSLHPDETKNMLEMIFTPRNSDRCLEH

As to `CCCCOC(=O)C(C)O` (stereo not given), the Potency result in test [1], in test [2] and in test [3] was “inactive” each time.
Regarding `CCN(CC)c1ccc(N)cc1`, the Potency in test [1] and in test [2] was 32.6 µM (active) in each case. In addition, the Potency result in test [3] was “inactive”.
As for `Cc1ccsc1/C=C/C1=NCCCN1C`, the Potency in test [1] is 17.4 µM (active). Also, the Potency result in test [4] and in test [3] was “inactive” in each case.
`CC1=C(C)C(=O)C(CCCCC#CCCCC#CCO)=C(C)C1=O`: the Potency entry in test [1], in test [4] and in test [3] was “inactive” throughout.
As to `Cc1ccccc1C(=O)O`, the Potency entry in test [1], in test [4] and in test [3] was “inactive” in each case.
For `c1ccc(CN(Cc2ccccc2)Cc2ccccc2)cc1`, the Potency entry in test [1], in test [2] and in test [3] was “inactive” throughout.
As for `O=[N+]([O-])C1(Br)COCOC1`, the Potency result in test [1], in test [4] and in test [3] was “inactive” throughout.
With `CCCN1C[C@H](CSC)C[C@@H]2c3cccc4[nH]cc(c34)C[C@H]21`, the Potency in test [1] was 5.5 µM (active); in test [2], 12.3 µM (active).
Take `Cc1nc2ccccn2c(=O)c1CCN1CCC(C(=O)c2ccc(F)cc2)CC1`: the Potency was 24.5 µM (active) in test [1] and 7.76 µM (active) in test [2]. The Potency entry in test [3] is “inactive”.
Taken in the same sequence, the figures for `Cc1nc2n(c(=O)c1CCN1CCC(C(=O)c3ccc(F)cc3)CC1)CCS2` were 13.8 µM (active), 9.77 µM (active) and “inactive”.
With `Cc1c(-c2ccccc2)oc2c(C(=O)OCCN3CCCCC3)cccc2c1=O`, the Potency result in test [1], in test [4] and in test [3] was “inactive” each time.
`N#CSc1ccc(N)c([N+](=O)[O-])c1`: the Potency entry in test [1], in test [4] and in test [3] was “inactive” each time.
Regarding `CCCCCCCCCCCCCCOS(=O)(=O)O`, the Potency result in test [1] and in test [2] was “inactive” in each case.
For `O=C1NC(=O)c2cccc3cccc1c23`, in test [1], the Potency was 39.9 µM (active). Besides, the Potency entry in test [4] and in test [3] was “inactive” each time.
With `COc1cc(C(C)C)c2c(c1)S(=O)(=O)N(COc1cc(=O)n3cccc(OCCN4CCCCC4)c3n1)C2=O`, the Potency was 19 µM (active) in test [1] and 6.74 µM (active) in test [2]. Further, the activity change, negative = inhibition in test [3] was -1.08% [at 23.6 µM].
For `CN1CCN(Cc2cc(-c3ccc4[nH]c(=O)oc4c3)co2)[C@@H](c2ccc(F)cc2)C1`, the Potency result in test [1], in test [4] and in test [3] was “inactive” throughout.
For the molecule `O=[N+]([O-])c1ccc(O/N=C/c2cc(Br)c(O)c(Br)c2)c([N+](=O)[O-])c1`, the Potency entry in test [1], in test [4] and in test [3] was “inactive” each time.
On to `C[C@@H](CN(C)C)CN1c2ccccc2Sc2ccccc21`, for which the Potency entry in test [1], in test [4] and in test [3] was “inactive” each time.
Take `C=Cc1ccc(C=C)cc1`: the Potency result in test [1], in test [4] and in test [3] was “inactive” each time.
With `CC(C)(c1cc(Br)c(OCCO)c(Br)c1)c1cc(Br)c(OCCO)c(Br)c1`, the Potency (in test [5]; with Aromatase (Homo sapiens)) was 42.3 µM (active) in each case. The Potency result in test [1], in test [4] and in test [3] was “inactive” throughout.
`CN1CCCN=C1/C=C/c1cccs1`: the Potency in test [1] is 15.5 µM (active). The Potency entry in test [3] was “inactive”.
In the case of `CC(=O)Nc1cccc(N)c1`, the Potency result in test [1], in test [2] and in test [3] was “inactive” throughout.
For the molecule `COc1cnc(NS(=O)(=O)c2ccc(N)cc2)nc1`, the Potency result in test [1] and in test [3] was “inactive” each time.
Turning to `O=C(N/N=C/c1ccccc1O)c1ccncc1`, the Potency result in test [1] and in test [3] was “inactive” each time.
On to `CCCCCCCCCOC(=O)c1ccc(O)cc1`, for which the Potency entry in test [1], in test [2] and in test [3] was “inactive” in each case.
Take `CC(C)OC(=O)C(C)N(C(=O)c1ccccc1)c1ccc(F)c(Cl)c1` (stereo not given): the Potency result in test [1], in test [2] and in test [3] was “inactive” each time.
Consider `c1ccc(C[P+](c2ccccc2)(c2ccccc2)c2ccccc2)cc1`, for which the Potency in test [1] was 71 µM (active). Besides, the Potency result in test [3] is “inactive”.
On the same counts, the results for `c1ccc(-c2ccc(C(c3ccccc3)n3ccnc3)cc2)cc1` (stereo not given) are “inactive” and “inactive”.
Taken in the same sequence, the figures for `Clc1ccc(C(Cn2ccnc2)OCc2ccsc2Cl)c(Cl)c1` (stereo not given) were “inactive” and “inactive”.
As to `CCOC(=O)c1ccccc1C(=C1C=C(Br)C(=O)C(Br)=C1)c1cc(Br)c(O)c(Br)c1`, the Potency entry in test [1], in test [2] and in test [3] was “inactive” throughout.
`CSC(=O)c1cccc2nnsc12`: the figures for the Potency in test [1] and in test [2] were 35.6 µM (active) and 39.9 µM (active), respectively. The Potency entry in test [3] was “inactive”.
Take `CCCC(=O)OC[C@@H](OC(=O)CCC)[C@@H](OC(=O)CCC)[C@H](Cn1c2nc(=O)[nH]c(=O)c-2nc2cc(C)c(C)cc21)OC(=O)CCC`: the Potency entry in test [1] and in test [3] was “inactive” throughout.
In the case of `CCCCC/C=C\C/C=C\CCCCCCCC(=O)NC(C)c1ccccc1` (stereo not given), the Potency entry in test [1], in test [2] and in test [3] was “inactive” in each case.
With `CN(C)CCCNCCCN`, the Potency in test [1] and in test [2] was 35.4 µM (active) throughout. Further, the Potency entry in test [3] is “inactive”.
As for `CCN(CC)c1cccc(O)c1`, the Potency in test [1] is 36.3 µM (active); in test [2] it was 32.4 µM (active). In addition, the Potency result in test [3] was “inactive”.
On to `CC(=O)/C=C/C=C1/C2CCC(C2)C1(C)C` (stereo not given), for which the Potency in test [1] is 27.5 µM (active). In addition, the Potency entry in test [3] was “inactive”.

The values are drawn from PubChem BioAssay (Tox21).
